Inconclusive results are not listed. A structure can be active in one record and inactive in another. Active and inactive are the calls of the source. Unless noted, calls follow the shape of the dose curve; as a rule, active = well fitted activation curve with a large enough effect; inconclusive = small, poorly fitted or top-dose-only effect; inactive = flat fitted curve, though single readings scatter.
Tested on: not listed separately
Test: qHTS assay for small molecule agonists of the antioxidant response element (ARE) signaling pathway (AID 651741; active = well fitted activation curve with a large enough effect in the signal ratio; the % refers to the signal ratio; also: potency is read from the fitted curve at half-maximal effect; as to activation: % of control where 0% means no effect)
Conditions: HepG2 ARE-bla reporter, beta-lactamase FRET ratio, 16 h; series mostly up to 96 µM; activation: at the top concentration
Procedure, shortened: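 HepG2 ARE-bla reporter cells, 2,000/well; 5 h settle at 37 C/5% CO2; compound pin transfer (23 nL, DMSO); 16 h at 37 C; LiveBLAzer B/G FRET substrate, 2 h RT; fluorescence intensity read.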

| Structure (SMILES) | Potency | activation |
| --- | --- | --- |
| Cc1ccc([N+](=O)[O-])cc1N | 33.5 µM (active) and inactive | – |
| Cc1nn(C)c(Oc2ccccc2)c1/C=N/OCc1ccc(C(=O)OC(C)(C)C)cc1 | 0.154 µM (active) | – |
| CCC(CC)Nc1c([N+](=O)[O-])cc(C)c(C)c1[N+](=O)[O-] | 27.3 µM (active) | – |
| CN(C)c1ccc(Cc2ccc(N(C)C)cc2)cc1 | – | 14.7% (inactive) |
| CN(c1c(Br)cc(Br)cc1Br)c1c([N+](=O)[O-])cc([N+](=O)[O-])cc1C(F)(F)F | 5.45 µM (active) | – |
| c1ccc2cc3c(ccc4ccccc43)cc2c1 | 12.2 µM (active) | – |
| c1ccc(-c2ccc(-c3ccccc3)cc2)cc1 | 19.3 µM (active) | – |
| CCC[CH2][Sn]([CH2]CCC)([CH2]CCC)[O][Sn]([CH2]CCC)([CH2]CCC)[CH2]CCC | 27.3 µM (active) | – |
| CCC(C)(c1ccc(O)cc1)c1ccc(O)cc1 | 54.5 µM (active) | – |
| c1ccc2c(c1)ccc1c3ccccc3ccc21 | 4.33 µM (active) | – |

Tested on: not listed separately
Test: qHTS assay for small molecule activators of the p53 signaling pathway (AID 651743; active = well fitted activation curve with a large enough effect in the signal ratio, not every such curve was filed as active; the % refers to the signal ratio; also: potency is read from the fitted curve at half-maximal effect; as to activation: % of control where 0% means no effect)
Conditions: HCT-116 p53RE-bla, beta-lactamase FRET ratio, 16 h; activation: stronger effect = higher value
Procedure, shortened: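 Reporter: beta-lactamase driven by p53 response elements, stably integrated in HCT-116 cells. Cells seeded at 4,000/well, 5 h preincubation, compound (DMSO) 16 h at 37 C; B/G FRET substrate 2 h RT; fluorescence intensity read.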

| Structure (SMILES) | activation | Potency |
| --- | --- | --- |
| O=C(O)COc1ccc(Cl)cc1 | -0.56% (inactive) | – |
| Cc1ccc(-c2c(Cl)nc(C#N)n2S(=O)(=O)N(C)C)cc1 | – | 28.2 µM (active) |
| Nc1cccc(C(F)(F)F)c1 | -3.34% (inactive) | – |
| CCc1nn(C)c(C(=O)NCc2ccc(C(C)(C)C)cc2)c1Cl | – | 0.355 µM (active) |
| CCC(CC)Nc1c([N+](=O)[O-])cc(C)c(C)c1[N+](=O)[O-] | -0.326% (inactive) | – |
| C[Si](Cn1cncn1)(c1ccc(F)cc1)c1ccc(F)cc1 | -4.21% (inactive) | – |
| C1=Cc2cccc3cccc1c23 | -6.25% (inactive) | – |
| [CH3][Sn]([Cl])([Cl])[Cl] | -2.75% (inactive) | – |
| CCC(C)(c1ccc(O)cc1)c1ccc(O)cc1 | -1.26% (inactive) | – |
| [Cu+2].[O-]c1cccc2cccnc12.[O-]c1cccc2cccnc12 | -8.29% (inactive) | – |

Tested on: not listed separately
Test: qHTS assay for small molecule activators of the nuclear factor-kappa B (NF-kB) signaling pathway (AID 651749; active = well fitted activation curve with a large enough effect in the signal ratio; the % refers to the signal ratio; also: % of control where 0% means no effect)
Conditions: NF-kB-bla ME-180 cells, beta-lactamase FRET ratio, 16 h; activation: stronger effect = higher value
Procedure, shortened: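 NF-kB-bla ME-180 cells, 2,000/well; 23 nL compound or DMSO pinned; 16 hr, 37C/5% CO2; beta-lactamase FRET read-out.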

| Structure (SMILES) | activation |
| --- | --- |
| O=C(O)COc1ccc(Cl)cc1 | -0.213% (inactive) |
| Cc1ccc(-c2c(Cl)nc(C#N)n2S(=O)(=O)N(C)C)cc1 | 2.86% (inactive) |
| CCc1nn(C)c(C(=O)NCc2ccc(C(C)(C)C)cc2)c1Cl | 2.69% (inactive) |
| CCC(CC)Nc1c([N+](=O)[O-])cc(C)c(C)c1[N+](=O)[O-] | -1.58% (inactive) |
| CCOP(=O)(OCC)Oc1ccc([N+](=O)[O-])cc1 | 0.546% (inactive) |
| CCC(C)(c1ccc(O)cc1)c1ccc(O)cc1 | -1.76% (inactive) |

Tested on: not listed separately
Test: qHTS assay for environmental chemicals that activate the Aryl hydrocarbon Receptor (AhR) signaling pathway (AID 651777); also: nearly all actives have a fitted effect of over 15% in size; also: potency is read from the fitted curve at half-maximal effect; as to activation: % of control where 0% means no effect
Conditions: 1A2-DRE human hepatoma cells, luciferase, 24 h; activation: stronger effect = higher value
Procedure, shortened: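 Induction of CYP1A2 transcription through AhR is detected by luciferase in 1A2-DRE hepatoma cells. Compounds or DMSO act for 24 hr at 37 C before a 30 min One-Glo step at room temperature.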

| Structure (SMILES) | activation | Potency |
| --- | --- | --- |
| O=C(O)COc1ccc(Cl)cc1 | 1.68% (inactive) | – |
| Cc1ccc(-c2c(Cl)nc(C#N)n2S(=O)(=O)N(C)C)cc1 | 12.8% (inactive) | – |
| CCc1nn(C)c(C(=O)NCc2ccc(C(C)(C)C)cc2)c1Cl | 6.31% (inactive) | – |
| CCC(CC)Nc1c([N+](=O)[O-])cc(C)c(C)c1[N+](=O)[O-] | 4.64% (inactive) | – |
| C[Si](Cn1cncn1)(c1ccc(F)cc1)c1ccc(F)cc1 | 6.54% (inactive) | – |
| Nc1ccccc1O | – | 12.6 µM (active) |
| C1=Cc2cccc3cccc1c23 | 0.26% (inactive) | – |
| Oc1ccc2ccccc2c1N=Nc1ccccc1 | – | 14.1 µM (active) |
| CCOP(=O)(OCC)Oc1ccc([N+](=O)[O-])cc1 | 0.386% (inactive) | – |
| CN(c1c(Br)cc(Br)cc1Br)c1c([N+](=O)[O-])cc([N+](=O)[O-])cc1C(F)(F)F | -7.94% (inactive) | – |
| c1ccc2cc3c(ccc4ccccc43)cc2c1 | – | 22.4 µM (active) |
| CCC[CH2][Sn]([CH2]CCC)([CH2]CCC)[O][Sn]([CH2]CCC)([CH2]CCC)[CH2]CCC | 0.111% (inactive) | – |
| CCC(C)(c1ccc(O)cc1)c1ccc(O)cc1 | -1.12% (inactive) | – |
| [Cu+2].[O-]c1cccc2cccnc12.[O-]c1cccc2cccnc12 | -12.2% (inactive) | – |
| O=C1c2ccccc2C(=O)N1SC(Cl)(Cl)Cl | -3.47% (inactive) | – |
| c1ccc2c(c1)ccc1c3ccccc3ccc21 | – | 11.2 µM (active) |
| CCC(C)Nc1c([N+](=O)[O-])cc(C(C)(C)C)cc1[N+](=O)[O-] (centres undefined) | 5.25% (inactive) | – |

Target: Peroxisome proliferator-activated receptor alpha (Homo sapiens) (UniProt Q07869)
Test: qHTS assay for small molecule agonists of the peroxisome proliferator-activated receptor alpha (PPARalpha) signaling pathway (AID 651778); also: % of control where 0% means no effect
Conditions: PathHunter PPARalpha complementation, chemiluminescence, 6 h; max response: stronger effect = higher value
Procedure, shortened: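 Enzyme-fragment complementation assay in which ligand-bound PPARalpha translocates and forms an active enzyme that generates chemiluminescence. Cells were plated overnight, exposed to compound for 6 hr at 37 C, and then given detection reagent for 60 min at room temperature.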

Peroxisome proliferator-activated receptor alpha (Homo sapiens), sequence (Q07869 whole entry, looked up): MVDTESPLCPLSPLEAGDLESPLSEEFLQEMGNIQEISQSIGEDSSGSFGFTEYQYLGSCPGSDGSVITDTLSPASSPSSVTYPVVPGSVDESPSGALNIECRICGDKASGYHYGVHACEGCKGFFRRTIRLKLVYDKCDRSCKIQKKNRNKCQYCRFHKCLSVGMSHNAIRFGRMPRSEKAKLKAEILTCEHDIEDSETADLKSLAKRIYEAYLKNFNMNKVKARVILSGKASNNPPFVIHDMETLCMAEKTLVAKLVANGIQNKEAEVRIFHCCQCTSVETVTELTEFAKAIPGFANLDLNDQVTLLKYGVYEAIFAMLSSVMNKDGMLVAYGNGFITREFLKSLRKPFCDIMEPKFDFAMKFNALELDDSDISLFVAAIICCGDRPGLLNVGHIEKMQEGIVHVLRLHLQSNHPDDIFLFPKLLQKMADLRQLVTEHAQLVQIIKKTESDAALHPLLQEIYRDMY

| Structure (SMILES) | max response |
| --- | --- |
| O=C(O)COc1ccc(Cl)cc1 | -2.55% (inactive) |
| Cc1ccc(-c2c(Cl)nc(C#N)n2S(=O)(=O)N(C)C)cc1 | 15.7% (inactive) |
| CCC(CC)Nc1c([N+](=O)[O-])cc(C)c(C)c1[N+](=O)[O-] | -0.0369% (inactive) |
| C[Si](Cn1cncn1)(c1ccc(F)cc1)c1ccc(F)cc1 | -0.864% (inactive) |
| C1=Cc2cccc3cccc1c23 | 3.92% (inactive) |
| CCOP(=O)(OCC)Oc1ccc([N+](=O)[O-])cc1 | -2.58% (inactive) |
| CN(c1c(Br)cc(Br)cc1Br)c1c([N+](=O)[O-])cc([N+](=O)[O-])cc1C(F)(F)F | -2.57% (inactive) |
| [CH3][Sn]([Cl])([Cl])[Cl] | 0.635% (inactive) |
| CCC[CH2][Sn]([CH2]CCC)([CH2]CCC)[O][Sn]([CH2]CCC)([CH2]CCC)[CH2]CCC | 5.55% (inactive) |
| [Cu+2].[O-]c1cccc2cccnc12.[O-]c1cccc2cccnc12 | -9.55% (inactive) |
| O=C1c2ccccc2C(=O)N1SC(Cl)(Cl)Cl | 9.12% (inactive) |
